{
  "source": "PubChem BioAssay AID2685",
  "about": "(National Center for Advancing Translational Sciences (NCATS), 2010)",
  "note": "Out of some 320,000 compounds screened, about 2,100 (0.66%) were called active. About 53% were inconclusive and are not listed. Calls come from the whole dose curve; as a rule, active = well fitted inhibition curve with a large enough effect in the signal ratio, with a control signal flat (not every such curve was filed as active); inconclusive = small, poorly fitted or top-dose-only effect, or effect the other way, or a change in a side signal; inactive = flat fitted curve, though single readings scatter; the % refers to the signal ratio. For the sample, actives were picked, then their nearest neighbours and some compounds at random. Potency is the fitted concentration of half-maximal effect.",
  "data": [
    {"assay": "qHTS Assay for Lipid Storage Modulators in Drosophila S3 Cells;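 for cell number change: cells counted by Cell Tracker Red CMTPX staining in the red channel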; for lipid storage change, negative = inhibition: % is set by controls: 0 for no effect and ±100 for the full control effect", "settings": "BODIPY lipid droplet fluorescence, 18-24 h, cells fed with added oleic acid; cell number change: measured here: cell count max response; series mostly up to 46.1 µM", "outline": "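Laser-scanning cytometry quantifies lipid droplet accumulation (500–530 nm total intensity; droplet/cell object ratio) in oleic acid-fed (400 uM added) Drosophila S3 cells treated with a concentration series. 20 uM Triacsin C defined 100% inhibition.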", "units": {"cell number change": "%"}, "values": [
      {"compound": "COc1cc2c(cc1OC)C(c1ccccc1)N(C(=O)c1cccc(S(C)(=O)=O)c1)CC2", "note": "(stereo not drawn)", "Potency": "inactive", "cell number change": 14.6},
      {"compound": "COc1ccccc1OCC(=O)Nc1ccc(NC(=O)COc2ccccc2OC)cc1", "Potency": "inactive", "cell number change": -9.29},
      {"compound": "CSCCC(NC(=O)c1ccc(Cl)cc1Cl)C(=O)N(C)Cc1nc2ccccc2c(=O)[nH]1", "note": "(stereo not drawn)", "lipid storage change, negative = inhibition": "1.6% [at 0.0737 µM] (inactive)"},
      {"compound": "C=Cc1ccc(C(=O)N2CCCC(CCC(=O)N3CCN(c4ccccn4)CC3)C2)cc1", "note": "(stereo not drawn)", "Potency": "inactive", "cell number change": -2.91},
      {"compound": "CCOC(=O)C1CCN(C(=O)C(CCSC)NC(=O)COc2ccccc2)CC1", "note": "(stereo not drawn)", "Potency": "inactive", "cell number change": 22.1},
      {"compound": "CNC(=S)Nc1ccccc1-c1ccccc1", "Potency": "inactive", "cell number change": 1.9},
      {"compound": "Cc1ccccc1/C=N/n1c(COc2ccccc2)n[nH]c1=S", "Potency": "inactive", "cell number change": 4.96},
      {"compound": "CSc1nnc(-c2sc3cc(Cl)ccc3c2Cl)n1C", "Potency": "23.1 µM (active)", "cell number change": -10.5},
      {"compound": "O=C(NC1CCCC1)C(c1ccc(F)cc1)N(C(=O)c1csnn1)C1CC1", "note": "(stereo not drawn)", "Potency": "inactive", "cell number change": -11.5},
      {"compound": "CC(=O)c1ccc(NC(=O)CCCN2C(=O)C(c3ccccc3)Oc3cccnc32)cc1", "note": "(stereo not drawn)", "Potency": "inactive", "cell number change": -3.13},
      {"compound": "O=C(c1ccccc1)N(Cc1ccc(F)cc1)Cc1nc2ccccc2c(=O)[nH]1", "Potency": "inactive", "cell number change": -10.1},
      {"compound": "CC(C)C(=O)Nc1ccccc1-c1nc2ccccc2[nH]c1=O", "Potency": "inactive", "cell number change": -27.6},
      {"compound": "O=C(CCN1CCCCCC1)Nc1cccc(F)c1", "Potency": "25.9 µM (active)", "cell number change": -13.4},
      {"compound": "CN1CCc2nc(NC(=O)c3cccc(S(=O)(=O)N4CCc5ccccc54)c3)sc2C1", "Potency": "inactive", "cell number change": 12.6},
      {"compound": "CC(C)c1nnc(NC(=O)c2ccc3ccccc3c2)s1", "Potency": "inactive", "cell number change": -0.433},
      {"compound": "Clc1ccc(CNC2CCCC2)cc1", "Potency": "20.6 µM (active)", "cell number change": -30.8},
      {"compound": "CC1Sc2ccc(S(=O)(=O)NCCc3ccccc3)cc2NC1=O", "note": "(stereo not drawn)", "Potency": "inactive", "cell number change": -2.36},
      {"compound": "CC(=O)Nc1ccc(OC(=O)c2cc([N+](=O)[O-])ccc2Cl)cc1", "Potency": "inactive"},
      {"compound": "CCN1c2ccc(S(=O)(=O)N3CCOCC3)cc2N(Cc2ccc(OC)cc2)C1C", "note": "(stereo not drawn)", "Potency": "inactive", "cell number change": 13.6},
      {"compound": "CCc1cc(Br)ccc1NC(=S)NCCc1ccccc1", "Potency": "inactive", "cell number change": -12.4},
      {"compound": "COc1cc(-c2nc(C(=O)NC3CCCCC3)cc3c2[nH]c2ccccc23)cc(OC)c1OC", "Potency": "13 µM (active)", "cell number change": 13.2},
      {"compound": "COC(=O)c1[nH]c(C)c(/C(O)=C2\\C(=O)C(=O)N(CCN(C)C)C2c2cccc(OC)c2OC)c1C", "note": "(stereo not drawn)", "Potency": "inactive", "cell number change": -3.7},
      {"compound": "COc1cc(NC(=O)c2ccc3nsnc3c2)cc(OC)c1OC", "Potency": "inactive", "cell number change": 3.44},
      {"compound": "CC(NC(=O)c1ccccc1)C(=O)NC1=NCCS1", "note": "(stereo not drawn)", "Potency": "inactive", "cell number change": -3.51},
      {"compound": "CCOC(=O)N1CCN(S(=O)(=O)N2CCCC(C(=O)NCCc3ccc(OCC)c(OCC)c3)C2)CC1", "note": "(stereo not drawn)", "Potency": "4.61 µM (active)"},
      {"compound": "CCN(CC)S(=O)(=O)c1cc(C(=O)Nc2cc(C)on2)c(Cl)cc1Cl", "Potency": "inactive", "cell number change": -16.4},
      {"compound": "CCCS(=O)(=O)N1CCCC(C(=O)Oc2ccc(Cl)cc2)C1", "note": "(stereo not drawn)", "Potency": "inactive", "cell number change": 14},
      {"compound": "Cc1cc(OCC(=O)Nc2ccccn2)c2c(C)c(C)c(=O)oc2c1", "Potency": "7.31 µM (active)", "cell number change": -10.4},
      {"compound": "N#Cc1ccccc1OCC(=O)NCC(c1ccc(F)cc1)N1CCOCC1", "note": "(stereo not drawn)", "Potency": "inactive", "cell number change": 17.7},
      {"compound": "Cc1c(C(=O)O/N=C(\\N)c2ccccn2)cccc1[N+](=O)[O-]", "Potency": "inactive", "cell number change": 7.58},
      {"compound": "CC1Cc2ccccc2N1C(=O)c1cc2cccnc2n(C)c1=O", "note": "(stereo not drawn)", "Potency": "inactive", "cell number change": 1.02},
      {"compound": "O=C(/C=C/c1ccco1)N(Cc1ccccc1F)C1CCS(=O)(=O)C1", "note": "(stereo not drawn)", "Potency": "inactive", "cell number change": 19.4},
      {"compound": "CCCn1c(NC(=O)c2ccc([N+](=O)[O-])o2)nc2ccccc21", "Potency": "6.51 µM (active)", "cell number change": -9.34},
      {"compound": "O=C(Cc1ccc([N+](=O)[O-])cc1)NC(C(=O)O)C(O)c1cccc([N+](=O)[O-])c1", "note": "(stereo not drawn)", "Potency": "inactive", "cell number change": -5.25},
      {"compound": "CN(C(=O)CC1C(=O)NCCN1Cc1ccc(F)c(F)c1)C1CCOCC1", "note": "(stereo not drawn)", "Potency": "inactive", "cell number change": 1.07},
      {"compound": "CN(CCCNC(=O)COc1cc(=O)n(C)c2ccccc12)Cc1ccccc1", "Potency": "inactive", "cell number change": 1.19},
      {"compound": "CCOCCCn1c(=S)[nH]c2cc(C(=O)NCCc3ccccc3)ccc2c1=O", "Potency": "inactive"},
      {"compound": "CN(CCc1ccccn1)Cc1ccc(Cl)c(Cl)c1", "Potency": "inactive", "cell number change": -4.68},
      {"compound": "Cc1nc(-c2ccc(S(=O)(=O)Nc3cc(S(=O)(=O)N(C)C)ccc3C)s2)cs1", "Potency": "inactive", "cell number change": 1.19},
      {"compound": "c1ccc(CCNc2nc3ccccc3n3nnnc23)cc1", "Potency": "inactive", "cell number change": -15.6},
      {"compound": "CC(=O)C(Cc1ccccc1)NC(=O)COC(=O)CCN1C(=O)C2CC=CCC2C1=O", "note": "(stereo not drawn)", "Potency": "inactive", "cell number change": 7.02},
      {"compound": "Cc1cc(NC(=O)C(C)SCC(=O)Nc2nc3c(F)cc(F)cc3s2)no1", "note": "(stereo not drawn)", "Potency": "inactive", "cell number change": -16.6},
      {"compound": "Cc1ccc(OCCn2cc(Br)c(=O)[nH]c2=O)cc1", "Potency": "inactive", "cell number change": -2.4},
      {"compound": "COc1ccc(NC(=O)COc2cccc(-n3cnnn3)c2)cc1", "Potency": "inactive", "cell number change": -3.85},
      {"compound": "O=C(N/N=C/c1cccc2ccccc12)c1cccc(F)c1", "Potency": "11.2 µM (active)", "cell number change": -0.111},
      {"compound": "CN(Cc1ccc(F)cc1)S(=O)(=O)c1nnc(NC(=O)c2ccccc2)s1", "Potency": "inactive", "cell number change": 3.05},
      {"compound": "CCOc1ccc(CCNC(=O)c2ccc3ccccc3n2)cc1OCC", "Potency": "8.2 µM (active)", "cell number change": -6.07},
      {"compound": "CNc1cccc2c1C(=O)c1ccccc1C2=O", "Potency": "11.6 µM (active)", "cell number change": -6.63},
      {"compound": "O=C(O)c1cccc(Nc2ncnc3ccccc23)c1", "Potency": "25.9 µM (active)", "cell number change": -4.45},
      {"compound": "CCOc1cccc(/C(O)=C2/C(=O)C(=O)N(CCOC)C2c2ccco2)c1", "note": "(stereo not drawn)", "Potency": "inactive", "cell number change": 3.12},
      {"compound": "O=C(CCN1CCCCCC1)Nc1ccc(F)cc1", "Potency": "inactive", "cell number change": -3.75},
      {"compound": "O=C1NC2(CCCCC2)Cc2ccccc21", "Potency": "inactive", "cell number change": 2.36},
      {"compound": "O=c1[nH]n2cc(-n3cc([N+](=O)[O-])cn3)cnc2c1Br", "Potency": "inactive"},
      {"compound": "Clc1ccc(N2CCN(c3cnc4ccccc4n3)CC2)cc1", "Potency": "inactive", "cell number change": -5.19},
      {"compound": "Cc1ccc(OCc2nc(C#N)c(N3CCCCC3)o2)cc1", "Potency": "inactive", "cell number change": 15.9},
      {"compound": "Cc1ccc(S(=O)(=O)CCN2CCN(c3ccccc3)CC2)cc1", "Potency": "inactive", "cell number change": -10.3},
      {"compound": "O=C1Cc2ccccc2N1c1ccccc1", "Potency": "inactive", "cell number change": 11.5},
      {"compound": "CCCn1c(=N)n(CC(O)c2ccco2)c2ccccc21", "note": "(stereo not drawn)", "Potency": "inactive", "cell number change": 16.8},
      {"compound": "S=C(NCCc1ccccc1)N1CCn2cccc2C1c1cccnc1", "note": "(stereo not drawn)", "Potency": "inactive", "cell number change": -24.1}
    ]}
  ]
}
